Sfp PPTase inh: Sfp phosphopantetheinyl transferase inhibition; Q9F4F7; Biochemical Sfp PPTase activity, qHTS; Potency, µM, actives largely listed as inhibitors; hit rate 3.5% among 310,000;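 also: the enzyme is Sfp with the accession as filed and its product quenches rhodamine fluorescence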
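Sfp 15 nM + cpd, 15 min RT; start w/ rhodamine-CoA 5 uM, BHQ-2-YbbR 12.5 uM (final); 50 mM Hepes pH 7.6, 10 mM MgCl2, 0.01% NP-40, 0.01% BSA; read 525/598 nm at 0 and 30 min.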
KAT2A inh: GCN5L2 (KAT2A) acetyltransferase inhibition; Q92830; GCN5L2 HAT assay, ThioGlo1 CoA-SH fluorescence; Potency, µM (titrated, usually from 58.9 µM), hits mostly inhibitors; hit rate 0.21% among 390,000
Target sequence (Q92830 whole entry, looked up): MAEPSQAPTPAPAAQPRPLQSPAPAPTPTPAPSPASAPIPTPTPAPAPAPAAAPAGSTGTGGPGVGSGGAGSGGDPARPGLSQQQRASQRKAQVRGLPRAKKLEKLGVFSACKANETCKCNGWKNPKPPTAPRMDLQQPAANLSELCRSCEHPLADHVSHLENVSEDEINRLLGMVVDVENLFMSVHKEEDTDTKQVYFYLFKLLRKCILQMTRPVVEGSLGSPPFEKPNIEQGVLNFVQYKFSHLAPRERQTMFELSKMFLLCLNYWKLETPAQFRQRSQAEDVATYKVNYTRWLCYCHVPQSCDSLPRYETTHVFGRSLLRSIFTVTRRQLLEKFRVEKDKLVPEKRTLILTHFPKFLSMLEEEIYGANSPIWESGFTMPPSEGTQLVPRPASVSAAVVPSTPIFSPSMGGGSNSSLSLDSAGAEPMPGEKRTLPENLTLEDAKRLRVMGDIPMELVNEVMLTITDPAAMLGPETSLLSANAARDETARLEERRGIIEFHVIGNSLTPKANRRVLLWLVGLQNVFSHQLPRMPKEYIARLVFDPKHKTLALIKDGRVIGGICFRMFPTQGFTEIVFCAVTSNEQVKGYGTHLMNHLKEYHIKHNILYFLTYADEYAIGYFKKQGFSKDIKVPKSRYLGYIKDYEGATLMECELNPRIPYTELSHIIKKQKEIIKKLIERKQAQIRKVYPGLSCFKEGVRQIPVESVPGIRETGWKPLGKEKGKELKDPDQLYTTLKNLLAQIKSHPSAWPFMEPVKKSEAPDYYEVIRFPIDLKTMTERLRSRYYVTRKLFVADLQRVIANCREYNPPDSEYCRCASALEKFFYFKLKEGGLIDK
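qHTS, 1536-well. 20nM enzyme, pH 7.5 HEPES/EDTA/Tween-20 buffer; 15 min compound preinc., RT. Start: 75uM H3(1-25), 70uM AcCoA, 50uM ThioGlo1. Read Ex340/Em540 at t=0 (autofluorescence flag) and t=20 min.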
VDR inhibitor: vitamin D3 receptor (human) inhibition; VDR-SRC2-3 peptide fluorescence polarization, 2 h; Potency, µM, actives largely listed as inhibitors; hit rate 0.93% among 400,000; AID 504847
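Compounds are added to VDR with labelled SRC2-3 coactivator peptide and held 2 h at room temperature. Inhibition of the VDR–peptide interaction is then read as a change in fluorescence polarization.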
GLS inhibitor: glutaminase GLS (human) inhibition | O94925 | GLS enzymatic activity, qHTS titration | Potency, µM (series often up to 45.5 µM), hits mostly inhibitors | hit rate 0.21% among 410,000
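Assay buffer: 45 mM KH2PO4 pH 8.2, 0.02% Tween-20. hKGA acts on L-glutamine (1 mM solution added); product glutamate is reported by an oxidase/peroxidase Amplex Red coupling, with fluorescence taken at baseline and 30 min.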
TrxR1 inh: inhibitors of rat thioredoxin reductase 1; O89049; recombinant rTrxR1, NADPH fluorescence consumption, selenite substrate; Potency, µM (highest dose often 114 µM), hits mostly inhibitors; hit rate 1% among 390,000; AID 588453; also: nearly all actives have a fitted effect of over 65% in size
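Rat TrxR1 (90 nM in the dispensed reagent) was pre-reduced with 400 uM NADPH for 5 min at room temperature, then incubated with compound for 15 min. After 400 uM selenite was added, NADPH fluorescence (Ex 340/Em 450 nm) was followed for 8 min.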
TrxR1 substrate: rat thioredoxin reductase 1 substrate activity. O89049. purified TrxR1 substrate turnover, NADPH consumption readout. Potency, µM (series often up to 114 µM). hit rate 0.01% among 390,000. AID 588456; also: nearly all actives have a fitted effect of over 50% in size
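Rat TrxR1, dispensed at 90 nM, was prereduced with 400 uM NADPH (final) for 5 min at ~22 deg C, then incubated with compound 15 min before 400 uM selenite. A first-read NADPH fluorescence drop versus no-compound background flagged substrates.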
VDR inh confirm: confirmation of human vitamin D receptor inhibitors. shares compounds with VDR inhibitor. VDR-coactivator inhibition assay, qHTS confirmation. Potency, µM, most hits filed as inhibitors. hit rate 89% among 840
VDR FP: VDR (human) coactivator binding inhibition, fluorescein polarization; Potency, µM (highest dose often 57.1 µM), usual class: inhibitors; shares compounds with VDR inhibitor; VDR-coactivator binding, fluorescein fluorescence polarization; AID 602200; hit rate 48% among 840
VDR bla: confirmation of human vitamin D receptor inhibitors in reporter cells | shares compounds with VDR inhibitor | VDR beta-lactamase reporter cells, FRET ratio; cells co-treated with VDR agonist LG190178 | Potency, µM (highest dose often 46.1 µM), hits mostly inhibitors | hit rate 23% among 840 | AID 602202
VDR cytotox: cytotoxic in counter-screen for VDR inhibitors; hit rate 18% among 840; AID 602204; Potency, µM (doses to about 48.3 µM), most hits filed as cytotoxic; cytotoxicity counter-screen, cell viability, qHTS; shares compounds with VDR inhibitor; also: nearly all actives have a fitted effect of over 75% in size
Of the large screens only hits and unclear results are named; the others gave an inactive call (follow-up assays come after a bar, where shown). Most compounds without a hit are left out; they make up all but 3.8% or so of the library. Calls follow the shape of the dose curve; as a rule, active = well fitted curve in the direction sought with a large enough effect; inconclusive = small, poorly fitted or top-dose-only effect, or another doubt; inactive = no such curve, though single readings can be large; an effect the other way counts as inactive or inconclusive.

CCOC(=O)c1sc(=S)n(-c2ccccc2)c1C	none
CCOC(=O)COc1ccccc1/C=C\[N+](=O)[O-]	Sfp PPTase inh 14.1µM, VDR inhibitor 11.2µM, TrxR1 inh 2.82µM | VDR inh confirm 3.36 | VDR FP inconclusive | VDR bla 4.61µM | VDR cytotox 8.2µM
CCOc1cccc2c1Oc1nc(-c3ccccc3)nc(SCC(=O)Nc3ccc(F)cc3)c1C2	none (no result: Sfp PPTase inh)
CCN(CC(=O)NNC(=O)c1ccccc1)Cc1ccc(OC)c(F)c1	none (no result: Sfp PPTase inh)
Nc1c(C(=O)Nc2nccs2)sc2nc(-c3cccs3)cc(C(F)(F)F)c12	none
COC(=O)[C@@H]1[C@@H](C#N)C2(c3ccccc3-c3ccccc32)N(c2ccc(Cl)cc2)N1C#N	Sfp PPTase inh inconclusive, VDR inhibitor 25.1µM, GLS inhibitor inconclusive, TrxR1 inh 7.94µM | VDR inh confirm 23.8 | VDR FP inconclusive | VDR bla inconclusive | VDR cytotox inconclusive
O=C(C1CCN(Cc2ccc(F)cc2)CC1)N1CCN(C/C=C/c2ccccc2)CC1	none
CN1CCN(S(=O)(=O)c2ccc3c(c2)C(C)(C)C(=O)N3C)CC1	none
C[C@@H]1CN([C@@H](C)CO)C(=O)Cc2cc(NC(=O)Nc3cccc4ccccc34)ccc2O[C@@H]1CN(C)Cc1ccc(C(F)(F)F)cc1	none (no result: Sfp PPTase inh)
NS(=O)(=O)c1ccc(N2N=C(c3ccc(Br)cc3)CC2c2ccc(F)cc2)cc1 (stereo not drawn)	none
O=C1ON=C(c2ccccc2)/C1=C/c1ccc(-c2ccccc2[N+](=O)[O-])o1	Sfp PPTase inh inconclusive, KAT2A inh 20µM, VDR inhibitor 35µM, TrxR1 inh inconclusive | VDR inh confirm 7.5 | VDR FP inconclusive | VDR bla 16µM | VDR cytotox 23µM
Cc1sc(NC(=O)COc2ccccc2)c(C#N)c1C	Sfp PPTase inh 22.4µM, KAT2A inh inconclusive, VDR inhibitor 50.1µM | VDR inh confirm 23.8 | VDR FP inconclusive | VDR bla inactive | VDR cytotox inactive
Cc1ccc(C(=O)/C=C\C(=O)c2ccc(C)cc2)cc1	Sfp PPTase inh 1.78µM, VDR inhibitor 79.4µM, TrxR1 inh 5.01µM | VDR inh confirm 29.9 | VDR FP inconclusive | VDR bla inconclusive | VDR cytotox inactive
CCOC(=O)CCS(=O)(=O)c1nc(-c2ccccc2)cc(C(F)(F)F)n1	Sfp PPTase inh 10µM, VDR inhibitor 44.7µM, TrxR1 inh 15.8µM | VDR inh confirm 5.97 | VDR FP 10µM | VDR bla inconclusive | VDR cytotox inconclusive
Oc1ccc(N=C/C=C/c2cccc(Br)c2)cc1-c1nc2ccccc2s1	Sfp PPTase inh inconclusive, VDR inhibitor inconclusive, GLS inhibitor 14µM, TrxR1 inh inconclusive | VDR inh confirm 8.9 | VDR FP 22µM | VDR bla 18µM | VDR cytotox inconclusive
CC(C)c1ccc(S(=O)(=O)N2CCN(C(=S)NCc3ccco3)CC2)cc1	Sfp PPTase inh inconclusive, VDR inhibitor inconclusive
CCOC(=O)CS(=O)(=O)c1nc(-c2ccccc2)cc(C(F)(F)F)n1	Sfp PPTase inh 50.1µM, VDR inhibitor 20µM, TrxR1 inh inconclusive | VDR inh confirm 7.52 | VDR FP inconclusive | VDR bla inconclusive | VDR cytotox inconclusive
O=C1Nc2ccccc2/C1=C\C(=O)c1ccccc1	Sfp PPTase inh inconclusive, VDR inhibitor inconclusive, TrxR1 inh inconclusive | VDR inh confirm 8.9 | VDR FP 3.5µM | VDR bla inconclusive | VDR cytotox inconclusive
CC(C)OC(=O)c1nn2c(C(F)(F)F)cc(-c3ccco3)nc2c1Cl	none
CCOc1ccc(C(=O)CCN2CCCCCC2)cc1	Sfp PPTase inh inconclusive, VDR inhibitor 25µM, TrxR1 inh 0.25µM | VDR inh confirm 27 | VDR FP inconclusive | VDR bla inconclusive | VDR cytotox inconclusive
CCOC(=O)c1c(N)n(-c2ccc(Cl)c(Cl)c2)c2nc3ccccc3nc12	none (no result: Sfp PPTase inh)
Cc1ccnc(NC(=S)NC(=O)c2ccco2)c1	Sfp PPTase inh inconclusive
Cn1c(/C(C#N)=C/c2ccc(C(F)(F)F)cc2)nc2ccccc21	VDR inhibitor 28.2µM (no result: Sfp PPTase inh) | VDR inh confirm 14.1 | VDR FP 8.91µM | VDR bla 18.4µM | VDR cytotox inconclusive
Cc1ccc(-n2nnnc2C2CCN(S(=O)(=O)c3ccc(OC(F)(F)F)cc3)CC2)cc1	none (no result: Sfp PPTase inh)
O=C(N/N=C/c1ccc(F)cc1)c1cc(-c2ccccn2)nc2ccccc12	none (no result: Sfp PPTase inh)
COc1ccc(NC(=O)/C(Cl)=C(/Cl)S(=O)Cc2ccccc2)cn1 (stereo not drawn)	Sfp PPTase inh 39.8µM, VDR inhibitor 14.1µM, TrxR1 inh inconclusive | VDR inh confirm 4.23 | VDR FP inconclusive | VDR bla inconclusive | VDR cytotox inconclusive
Cc1cc(C)c(C2=Nn3c(C)nnc3SC2C)cc1C (stereo not drawn)	none
Cc1ccc(S(N)(=O)=O)cc1NC(=O)C1CC2CCC1C2 (stereo not drawn)	none
Cc1cc(C)c(S(=O)(=O)Nc2ccc3oc(C)c(C(=O)OC(C)C)c3c2)cc1C	none (no result: Sfp PPTase inh)
CCCCNC(=O)C1(C)CCN1C(=O)c1sccc1C (stereo not drawn)	none (no result: Sfp PPTase inh, KAT2A inh, VDR inhibitor, TrxR1 inh, TrxR1 substrate)
[O-]/[N+](=C\c1ccccc1)c1ccc(Br)cc1	VDR inhibitor 25.1µM (no result: Sfp PPTase inh) | VDR inh confirm 3.77 | VDR FP inconclusive | VDR bla inactive | VDR cytotox inactive
Cc1ccc(C(=O)Nc2sc(C(=O)N(C)C)c(C)c2C#N)cc1	none
Cc1cc(O)c(C(=O)/C=C/c2cccc([N+](=O)[O-])c2)c(=O)o1	KAT2A inh inconclusive
CC1=C(CO)C(=O)OC([C@@H](C)C2CC[C@H]3C4C[C@H]5O[C@]56[C@@H](O)C=CC(=O)[C@]6(C)C4CC[C@]23C)C1 (stereo partly drawn)	Sfp PPTase inh inconclusive, VDR inhibitor 18µM | VDR inh confirm 12 | VDR FP 10µM | VDR bla 5.8µM | VDR cytotox inconclusive
O=C1Nc2ccc(Br)cc2C1=Nc1cccnc1	VDR inhibitor 25.1µM | VDR inh confirm 9.47 | VDR FP inactive | VDR bla inactive | VDR cytotox inconclusive
CCC1(C)COC(C)(CC(=O)NNC(=O)Nc2ccccc2)OC1 (stereo not drawn)	none
